# Experiments:
# [1] = biological target: RAC-alpha serine/threonine-protein kinase (Homo sapiens) (UniProt P31749); conditions: at 0.1 µM
# [2] = biological target: RAC-alpha serine/threonine-protein kinase (Homo sapiens) (UniProt P31749); conditions: at 1 µM
# [3] = biological target: RAC-beta serine/threonine-protein kinase (Homo sapiens) (UniProt P31751); conditions: at 0.1 µM
# [4] = biological target: RAC-beta serine/threonine-protein kinase (Homo sapiens) (UniProt P31751); conditions: at 1 µM
# [5] = biological target: RAC-gamma serine/threonine-protein kinase (Homo sapiens) (UniProt Q9Y243); conditions: at 0.1 µM
# [6] = biological target: RAC-gamma serine/threonine-protein kinase (Homo sapiens) (UniProt Q9Y243); conditions: at 1 µM
# [7] = biological target: G protein-coupled receptor kinase 6 (Homo sapiens) (UniProt P43250); conditions: at 0.1 µM
# [8] = biological target: G protein-coupled receptor kinase 6 (Homo sapiens) (UniProt P43250); conditions: at 1 µM
# [9] = biological target: T1, Rhodopsin kinase GRK7 (Homo sapiens) (UniProt Q8WTQ7); conditions: at 0.1 µM
# T1 sequence (whole entry): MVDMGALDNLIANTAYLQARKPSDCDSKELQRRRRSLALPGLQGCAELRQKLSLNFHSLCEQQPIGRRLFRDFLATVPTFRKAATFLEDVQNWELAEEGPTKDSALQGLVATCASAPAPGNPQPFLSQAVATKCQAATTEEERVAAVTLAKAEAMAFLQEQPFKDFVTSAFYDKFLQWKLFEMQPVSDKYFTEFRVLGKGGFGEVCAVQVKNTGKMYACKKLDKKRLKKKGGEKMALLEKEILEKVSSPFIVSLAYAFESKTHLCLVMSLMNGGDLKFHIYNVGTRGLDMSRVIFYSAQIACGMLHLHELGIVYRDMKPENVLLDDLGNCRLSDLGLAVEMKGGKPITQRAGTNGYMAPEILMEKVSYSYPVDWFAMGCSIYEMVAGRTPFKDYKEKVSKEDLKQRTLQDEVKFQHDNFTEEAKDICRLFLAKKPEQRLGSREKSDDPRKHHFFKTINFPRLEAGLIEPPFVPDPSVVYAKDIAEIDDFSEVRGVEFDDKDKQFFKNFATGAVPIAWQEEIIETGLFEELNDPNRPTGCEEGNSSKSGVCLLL
# [10] = biological target: T1, Rhodopsin kinase GRK7 (Homo sapiens); conditions: at 1 µM
# [11] = biological target: Serine/threonine-protein kinase MRCK alpha (Homo sapiens) (UniProt Q5VT25); conditions: at 0.1 µM
# [12] = biological target: Serine/threonine-protein kinase MRCK alpha (Homo sapiens) (UniProt Q5VT25); conditions: at 1 µM
# [13] = biological target: Serine/threonine-protein kinase MRCK beta (Homo sapiens) (UniProt Q9Y5S2); conditions: at 0.1 µM
# [14] = biological target: Serine/threonine-protein kinase MRCK beta (Homo sapiens) (UniProt Q9Y5S2); conditions: at 1 µM
# [15] = biological target: Ribosomal protein S6 kinase alpha-5 (Homo sapiens) (UniProt O75582); conditions: at 0.1 µM
# [16] = biological target: Ribosomal protein S6 kinase alpha-5 (Homo sapiens) (UniProt O75582); conditions: at 1 µM
# [17] = biological target: Ribosomal protein S6 kinase alpha-4 (Homo sapiens) (UniProt O75676); conditions: at 0.1 µM
# [18] = biological target: Ribosomal protein S6 kinase alpha-4 (Homo sapiens) (UniProt O75676); conditions: at 1 µM
# [19] = biological target: Ribosomal protein S6 kinase beta-1 (Homo sapiens) (UniProt P23443); conditions: at 0.1 µM
# [20] = biological target: Ribosomal protein S6 kinase beta-1 (Homo sapiens) (UniProt P23443); conditions: at 1 µM
# Chain of Ribosomal protein S6 kinase beta-1 (Homo sapiens) (P23443 whole entry, looked up): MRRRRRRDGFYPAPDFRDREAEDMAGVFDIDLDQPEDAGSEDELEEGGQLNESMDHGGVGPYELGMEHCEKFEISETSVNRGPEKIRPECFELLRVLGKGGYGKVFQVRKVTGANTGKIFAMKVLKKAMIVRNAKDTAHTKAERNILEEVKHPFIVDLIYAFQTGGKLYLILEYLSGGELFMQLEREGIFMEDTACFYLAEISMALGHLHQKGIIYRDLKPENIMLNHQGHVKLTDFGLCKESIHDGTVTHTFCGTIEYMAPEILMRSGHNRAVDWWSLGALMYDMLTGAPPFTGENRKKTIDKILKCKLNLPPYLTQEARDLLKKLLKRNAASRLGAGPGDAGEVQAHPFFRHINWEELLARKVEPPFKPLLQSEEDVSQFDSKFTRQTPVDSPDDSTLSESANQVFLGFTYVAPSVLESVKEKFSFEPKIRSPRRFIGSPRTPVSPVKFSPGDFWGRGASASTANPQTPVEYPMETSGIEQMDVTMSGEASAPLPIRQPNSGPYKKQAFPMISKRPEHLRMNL
# Chain of Serine/threonine-protein kinase MRCK beta (Homo sapiens) (Q9Y5S2 whole entry): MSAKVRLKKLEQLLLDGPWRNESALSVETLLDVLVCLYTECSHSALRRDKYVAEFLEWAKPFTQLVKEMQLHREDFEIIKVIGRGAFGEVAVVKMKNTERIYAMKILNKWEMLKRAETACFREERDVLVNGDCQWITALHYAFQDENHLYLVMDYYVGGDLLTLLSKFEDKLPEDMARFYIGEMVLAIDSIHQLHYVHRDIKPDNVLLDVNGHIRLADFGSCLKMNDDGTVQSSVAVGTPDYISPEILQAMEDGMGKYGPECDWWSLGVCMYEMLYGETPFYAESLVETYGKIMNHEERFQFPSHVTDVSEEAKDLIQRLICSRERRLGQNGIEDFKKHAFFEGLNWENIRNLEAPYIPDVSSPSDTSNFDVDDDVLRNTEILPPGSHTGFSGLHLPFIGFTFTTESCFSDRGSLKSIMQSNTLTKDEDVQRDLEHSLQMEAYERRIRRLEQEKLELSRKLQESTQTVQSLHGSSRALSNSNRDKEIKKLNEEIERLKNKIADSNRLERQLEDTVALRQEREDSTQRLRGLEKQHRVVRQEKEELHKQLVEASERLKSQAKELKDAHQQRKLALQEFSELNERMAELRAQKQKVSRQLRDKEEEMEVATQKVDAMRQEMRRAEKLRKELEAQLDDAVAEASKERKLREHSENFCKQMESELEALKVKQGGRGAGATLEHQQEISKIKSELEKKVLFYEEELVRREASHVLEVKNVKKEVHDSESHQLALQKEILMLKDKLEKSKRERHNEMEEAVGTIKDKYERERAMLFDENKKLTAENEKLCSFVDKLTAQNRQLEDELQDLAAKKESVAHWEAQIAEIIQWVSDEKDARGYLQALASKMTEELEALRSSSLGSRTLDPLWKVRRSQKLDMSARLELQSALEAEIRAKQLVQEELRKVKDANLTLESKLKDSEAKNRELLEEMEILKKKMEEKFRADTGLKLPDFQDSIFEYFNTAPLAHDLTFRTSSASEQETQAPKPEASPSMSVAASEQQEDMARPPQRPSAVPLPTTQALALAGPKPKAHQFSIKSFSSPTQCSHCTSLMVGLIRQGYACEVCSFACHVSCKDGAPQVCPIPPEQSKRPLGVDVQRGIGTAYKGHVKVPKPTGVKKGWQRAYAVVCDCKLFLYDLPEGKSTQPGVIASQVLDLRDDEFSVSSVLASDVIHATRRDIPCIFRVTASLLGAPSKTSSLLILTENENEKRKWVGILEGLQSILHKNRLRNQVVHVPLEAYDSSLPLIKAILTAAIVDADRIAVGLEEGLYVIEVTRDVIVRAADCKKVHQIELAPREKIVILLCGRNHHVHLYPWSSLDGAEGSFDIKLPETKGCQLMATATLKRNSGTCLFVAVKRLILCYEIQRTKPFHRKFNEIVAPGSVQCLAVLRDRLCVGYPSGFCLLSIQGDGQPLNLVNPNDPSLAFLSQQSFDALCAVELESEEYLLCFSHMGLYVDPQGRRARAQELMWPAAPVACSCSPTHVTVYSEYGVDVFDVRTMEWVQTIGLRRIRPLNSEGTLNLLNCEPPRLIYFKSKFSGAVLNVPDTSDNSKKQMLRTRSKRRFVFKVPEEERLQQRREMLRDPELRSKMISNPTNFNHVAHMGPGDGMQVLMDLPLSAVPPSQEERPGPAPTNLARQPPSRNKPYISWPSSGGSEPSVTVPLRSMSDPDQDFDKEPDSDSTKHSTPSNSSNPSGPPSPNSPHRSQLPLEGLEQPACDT
# Chain of G protein-coupled receptor kinase 6 (Homo sapiens) (P43250 whole entry, looked up): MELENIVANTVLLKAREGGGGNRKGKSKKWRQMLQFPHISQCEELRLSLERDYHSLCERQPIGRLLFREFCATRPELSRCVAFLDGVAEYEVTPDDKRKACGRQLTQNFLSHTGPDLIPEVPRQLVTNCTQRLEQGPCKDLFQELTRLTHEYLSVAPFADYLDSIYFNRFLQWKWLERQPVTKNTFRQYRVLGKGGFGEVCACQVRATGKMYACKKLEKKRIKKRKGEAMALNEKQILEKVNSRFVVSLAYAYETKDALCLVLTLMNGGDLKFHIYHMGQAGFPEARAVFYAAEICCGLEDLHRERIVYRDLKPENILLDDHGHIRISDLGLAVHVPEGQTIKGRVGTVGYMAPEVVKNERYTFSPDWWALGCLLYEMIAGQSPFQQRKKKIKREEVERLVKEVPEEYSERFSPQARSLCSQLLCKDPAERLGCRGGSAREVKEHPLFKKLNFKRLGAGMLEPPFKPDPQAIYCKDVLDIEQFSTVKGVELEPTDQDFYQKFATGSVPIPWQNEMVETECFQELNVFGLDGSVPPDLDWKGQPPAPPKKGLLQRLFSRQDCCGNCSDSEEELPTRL
# Chain of RAC-beta serine/threonine-protein kinase (Homo sapiens) (P31751 whole entry): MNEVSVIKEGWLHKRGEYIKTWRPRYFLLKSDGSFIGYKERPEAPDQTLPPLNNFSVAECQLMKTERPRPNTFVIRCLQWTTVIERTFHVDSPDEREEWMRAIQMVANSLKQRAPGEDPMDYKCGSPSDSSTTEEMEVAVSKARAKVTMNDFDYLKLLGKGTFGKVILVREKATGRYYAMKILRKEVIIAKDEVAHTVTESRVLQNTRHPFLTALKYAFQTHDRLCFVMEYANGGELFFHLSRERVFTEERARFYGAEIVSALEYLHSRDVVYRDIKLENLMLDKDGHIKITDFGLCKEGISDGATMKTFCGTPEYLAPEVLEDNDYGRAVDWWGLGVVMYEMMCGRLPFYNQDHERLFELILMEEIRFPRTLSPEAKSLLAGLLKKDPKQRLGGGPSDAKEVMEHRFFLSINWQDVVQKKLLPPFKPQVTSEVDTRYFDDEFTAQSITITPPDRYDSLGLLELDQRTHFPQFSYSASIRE
# Chain of Serine/threonine-protein kinase MRCK alpha (Homo sapiens) (Q5VT25 whole entry): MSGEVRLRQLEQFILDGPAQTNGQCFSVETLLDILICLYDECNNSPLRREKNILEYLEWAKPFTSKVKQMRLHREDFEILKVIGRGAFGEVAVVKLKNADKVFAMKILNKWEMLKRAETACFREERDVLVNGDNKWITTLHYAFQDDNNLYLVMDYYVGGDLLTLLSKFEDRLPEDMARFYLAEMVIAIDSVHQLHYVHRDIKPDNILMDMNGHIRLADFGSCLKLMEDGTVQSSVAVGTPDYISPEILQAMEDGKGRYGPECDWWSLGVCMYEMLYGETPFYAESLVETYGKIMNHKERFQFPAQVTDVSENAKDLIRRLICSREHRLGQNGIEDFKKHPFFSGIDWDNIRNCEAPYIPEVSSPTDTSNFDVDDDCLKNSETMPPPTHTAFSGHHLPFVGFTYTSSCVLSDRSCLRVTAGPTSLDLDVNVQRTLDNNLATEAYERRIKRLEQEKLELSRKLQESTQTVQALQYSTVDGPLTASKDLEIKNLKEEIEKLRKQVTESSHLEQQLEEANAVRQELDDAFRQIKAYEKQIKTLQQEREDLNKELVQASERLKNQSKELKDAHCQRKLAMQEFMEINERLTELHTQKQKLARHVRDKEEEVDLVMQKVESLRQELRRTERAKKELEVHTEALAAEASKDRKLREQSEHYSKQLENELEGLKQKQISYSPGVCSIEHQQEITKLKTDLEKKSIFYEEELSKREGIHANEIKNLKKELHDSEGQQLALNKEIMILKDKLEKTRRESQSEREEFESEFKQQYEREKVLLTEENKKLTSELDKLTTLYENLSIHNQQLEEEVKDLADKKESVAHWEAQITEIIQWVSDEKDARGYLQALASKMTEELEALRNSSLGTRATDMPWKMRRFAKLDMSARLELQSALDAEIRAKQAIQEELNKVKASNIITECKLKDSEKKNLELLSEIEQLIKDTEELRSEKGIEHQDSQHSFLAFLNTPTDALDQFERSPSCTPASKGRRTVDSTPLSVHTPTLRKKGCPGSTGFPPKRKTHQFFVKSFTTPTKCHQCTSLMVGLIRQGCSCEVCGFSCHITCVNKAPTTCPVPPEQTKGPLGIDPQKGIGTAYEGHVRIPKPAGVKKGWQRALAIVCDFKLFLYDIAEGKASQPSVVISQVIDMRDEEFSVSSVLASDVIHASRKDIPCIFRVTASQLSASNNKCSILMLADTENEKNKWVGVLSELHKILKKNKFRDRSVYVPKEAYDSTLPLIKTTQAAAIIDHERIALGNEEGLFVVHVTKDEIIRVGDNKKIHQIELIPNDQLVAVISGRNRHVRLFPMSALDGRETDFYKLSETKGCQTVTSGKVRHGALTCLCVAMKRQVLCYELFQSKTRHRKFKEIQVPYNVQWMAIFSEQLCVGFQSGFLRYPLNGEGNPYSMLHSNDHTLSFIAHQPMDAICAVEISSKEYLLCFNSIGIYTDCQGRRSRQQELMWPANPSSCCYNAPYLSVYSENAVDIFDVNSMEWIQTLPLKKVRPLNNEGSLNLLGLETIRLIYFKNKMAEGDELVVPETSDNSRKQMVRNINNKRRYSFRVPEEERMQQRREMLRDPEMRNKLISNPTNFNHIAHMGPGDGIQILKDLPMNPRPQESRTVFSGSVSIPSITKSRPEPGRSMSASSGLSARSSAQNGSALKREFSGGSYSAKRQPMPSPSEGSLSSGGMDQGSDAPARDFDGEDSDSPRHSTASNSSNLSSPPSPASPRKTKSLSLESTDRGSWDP
Compound,inhibition [1] [%],inhibition [2] [%],inhibition [3] [%],inhibition [4] [%],inhibition [5] [%],inhibition [6] [%],inhibition [7] [%],inhibition [8] [%],inhibition [9] [%],inhibition [10] [%],inhibition [11] [%],inhibition [12] [%],inhibition [13] [%],inhibition [14] [%],inhibition [15] [%],inhibition [16] [%],inhibition [17] [%],inhibition [18] [%],inhibition [19] [%],inhibition [20] [%]
COc1ccc(-c2cc3c(N)ncnc3o2)cc1,-0.96,-1.46,-0.81,-0.64,-1.06,1.62,-0.25,0.98,3.4,-1.5,1.37,-2.67,1.33,-0.07,-2.51,-3.04,-0.05,-0.35,-0.5,-0.54
COC(=O)Nc1nc2ccc(Oc3ccc(NC(=O)Nc4cccc(Cl)c4)cc3)cc2[nH]1,-0.35,-0.4,-0.4,0.5,-0.34,1.86,-1.85,0.02,3.03,16.8,-2.43,-0.92,-0.72,-1.4,0.39,-1.18,0.82,-0.55,0.63,0.82
COc1cccc(-c2c[nH]c3c(N/N=C/c4ccncc4)ncnc23)c1,1.29,0.32,1.22,-0.06,1.48,-0.22,-1.66,-7.11,0.28,-6.92,0.71,6.35,0.92,5.25,8.98,9.82,2.85,4.13,2.85,8.54
CCn1c(-c2nonc2N)nc2c(C#CC(C)(C)O)nc(OC[C@H](N)c3ccccc3)cc21,64.2,90.4,75.3,92,66.8,91.7,2.82,5.48,2.77,15,11.8,36.3,3.04,26.6,3.37,17.7,3.75,20.5,4.66,33.1
NS(=O)(=O)c1ccc(N/N=C2\C(=O)Nc3ccc4ncccc4c32)cc1,0.85,0.69,1.6,2.48,1.36,2.03,-2.97,15.8,4.91,19,1.68,13.5,0.55,7.07,5.1,14.5,20.4,61.2,2.37,12.1
Cc1cccc2c1NC(=O)/C2=N\Nc1ccc(S(N)(=O)=O)cc1,1.04,1.19,2.18,1.39,1.07,1.15,2.1,3.62,1.49,-6.16,-1.02,-1.52,1.33,2.51,2.97,4.06,1.89,3.82,1.66,2.26
CC(C)COC(=O)c1ccc2c(c1)/C(=C/Nc1ccc(S(N)(=O)=O)cc1)C(=O)N2,1.6,2.22,0.67,1.73,1.5,6.82,1.33,10.1,-4.26,9.41,3.02,6.98,3.62,12.7,3.88,11.6,5.45,20.9,3,18.1
Clc1ccc(-c2nn3ncccc3c2-c2ccnc(Nc3ccccc3)n2)cc1,0.13,0.62,0.64,1.15,1.22,-0.89,2.85,1.72,3.88,-1.87,-0.06,0.52,0.76,1.28,0.64,2.07,1,2.91,0.57,-0.24
NS(=O)(=O)c1ccc(Nc2ncc(-c3ccccc3)o2)cc1,0.78,0.93,2.08,1.95,0.97,1.49,4.73,3.06,2.42,2.99,-0.91,-1.21,0.24,1.14,3.01,4.81,3,5.37,2.3,3.51
COc1cc(N2CCN(C(C)C)CC2)ccc1Nc1nc(Nc2ccc(F)cc2C(N)=O)c2cc[nH]c2n1,0.91,2.86,1.62,3.68,1.62,4.8,3.9,14.3,5.3,10.1,9.71,20,1.18,16.4,1.85,6.61,1.8,7.26,1.81,5.41
COc1cc2ncn(-c3cc(OCc4ccccc4C(F)(F)F)c(C(=O)N(C)C)s3)c2cc1OC,-0.4,-0.11,-0.31,0.45,0.89,1.26,-0.42,0.69,-2.57,3.66,0.01,0.75,-1.11,1.24,-0.57,-0.4,0.13,0.89,-0.55,-1.48
COc1ccc(-c2oc3ncnc(N)c3c2-c2ccc(NC(=O)Nc3cc(C(F)(F)F)ccc3F)cc2)cc1,1.18,1.66,3.21,2.57,1.23,2.55,4.19,12.7,4.51,22,0.52,6.52,0.63,1.86,5.16,16.1,4.9,24.2,11.7,68.2
COc1ccc(-c2nn3ncccc3c2-c2ccnc(Nc3ccc4c(c3)OCCO4)n2)cc1,-0.35,-0.09,-0.91,-0.18,0.24,2.32,-1.91,-1.49,4.16,2.81,-0.27,-2.49,0.2,0,0.41,-0.38,1.07,-0.23,0.77,-0.95

# Reference: ChEMBL document CHEMBL1961873, “Compounds: GSK PKIS; Assays: Nanosyn kinase panel” (2012)
